# Laboratory results as given in PubChem BioAssay.
# Activity calls are given as the source filed them.
# How the values were obtained:
# [1] = target: Albumin (Bos taurus) (UniProt P02769); assay: bovine serum albumin binders on microarray, profiling panel, artefact control for SMM control protein annotation, biochemical, small-molecule microarray, Alexa647 label, 635/667 nm fluorescence (AID 1118); details: BSA-A647 binding, fluorescence 635 nm, higher = more signal;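 further: score merges 667 nm emission intensity and signal-to-noise per printed compound spot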
# Chain of Albumin (Bos taurus) (P02769 whole entry, looked up): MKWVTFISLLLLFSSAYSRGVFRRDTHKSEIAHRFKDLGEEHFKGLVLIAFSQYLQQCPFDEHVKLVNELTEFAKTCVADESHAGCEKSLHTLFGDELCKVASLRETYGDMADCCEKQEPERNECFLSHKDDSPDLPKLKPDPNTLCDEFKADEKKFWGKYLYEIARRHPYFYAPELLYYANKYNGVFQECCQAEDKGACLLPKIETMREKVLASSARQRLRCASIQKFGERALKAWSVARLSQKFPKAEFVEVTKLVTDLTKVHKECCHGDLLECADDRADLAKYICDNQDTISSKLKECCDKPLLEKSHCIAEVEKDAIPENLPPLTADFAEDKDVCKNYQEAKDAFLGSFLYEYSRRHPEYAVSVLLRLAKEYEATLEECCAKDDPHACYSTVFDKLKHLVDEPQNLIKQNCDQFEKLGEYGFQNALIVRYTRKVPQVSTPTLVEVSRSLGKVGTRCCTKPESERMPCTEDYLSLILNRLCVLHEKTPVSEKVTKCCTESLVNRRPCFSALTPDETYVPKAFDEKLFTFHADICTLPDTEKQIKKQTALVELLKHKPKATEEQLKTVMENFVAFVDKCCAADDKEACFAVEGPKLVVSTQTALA
# [2] = small-molecule microarray binders of probe aXIP, primary screen, biochemical, NeuroSMM set, 635/667 nm fluorescence (AID 1119); details: higher = more signal, called active from +8 up or from −8 down;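 further: probe is the protein aXip251-270 applied at 1 µg/mL to compound-printed slides; binding of probe to printed compounds measured as 667 nm fluorescence plus signal to noise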
# [3] = small-molecule binders of probe aNOTCH3, primary screen, biochemical, small-molecule microarray, 635/667 nm fluorescence (AID 1120); details: higher = more signal;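 further: probe is a biotin-tagged antibody raised against NOTCH3 rather than NOTCH3 protein; score merges spot fluorescence near 667 nm with spot signal to noise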
# [4] = small-molecule binders of probe aNOTCH2, primary screen, biochemical, small-molecule microarray, 635/667 nm fluorescence (AID 1121); details: higher = more signal;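 further: score merges feature fluorescence read at 667 nm with its signal to noise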
# [5] = target: Carbonic anhydrase 2 (Homo sapiens) (UniProt P00918); assay: CAII small-molecule binders, profiling panel, biochemical, small-molecule microarray, Alexa647-labelled CAII (AID 1122); details: CAII-A647 binding fluorescence, higher = more signal
# [6] = COS7 lysate on small-molecule microarray, probe aHis, 635 nm (AID 1123); details: COS7 cell lysate, fluorescence, higher = more signal;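 further: z-score combines 667nm fluorescence intensity with signal-to-noise per printed compound spot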
# [7] = compound binding in COS7 lysate, probe aLAP1, primary screen, cell lysate, small-molecule microarray (AID 1124); details: probe aLAP1, fluorescence, higher = more signal;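 further: lysate comes from COS7 cells expressing LAP1 and is applied at 0.3 µg/mL; score merges spot fluorescence near 667 nm with signal-to-noise over triplicate slides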
# [8] = test system: Sam68 (KHDRBS1); assay: Sam68 small-molecule binders, primary screen, biochemical, small-molecule microarray, 635 nm fluorescence (AID 1125); details: small-molecule microarray binding, higher = more signal;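 further: score merges 667 nm channel intensity with signal to noise over triplicate slides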
# [9] = test system: Chordin-like protein 2 (CHRDL2); assay: CHRDL2 small-molecule binders, primary screen, biochemical, small-molecule microarray, 635 nm fluorescence (AID 1126); details: small-molecule microarray binding, fluorescence 635 nm; higher = more signal;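 further: printed compound slides probed with Chrdl2 protein at 4 µg/mL for 1 h at 4 C; score merges 667 nm emission intensity with signal to noise over three replicate slides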
# [10] = target: Concanavalin-A (Canavalia ensiformis) (UniProt P02866); assay: ConA small-molecule binders, primary screen, artefact control for SMM control protein annotation, biochemical, small-molecule microarray, Alexa647 label, 635 nm (AID 1127); details: ConA-A647 binding fluorescence, higher = more signal;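 further: z combines 667 nm emission intensity with signal-to-noise across three replicate slides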
# Chain of Concanavalin-A (Canavalia ensiformis) (P02866 whole entry, looked up): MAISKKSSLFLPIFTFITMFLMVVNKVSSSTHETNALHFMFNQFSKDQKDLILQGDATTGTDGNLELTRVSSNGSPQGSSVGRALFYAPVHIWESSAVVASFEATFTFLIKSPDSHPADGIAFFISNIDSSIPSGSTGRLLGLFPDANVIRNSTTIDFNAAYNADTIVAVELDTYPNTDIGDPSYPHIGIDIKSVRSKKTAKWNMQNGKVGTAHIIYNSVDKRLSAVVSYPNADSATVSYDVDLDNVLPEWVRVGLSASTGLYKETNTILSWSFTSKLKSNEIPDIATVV
# [11] = anti-His antibody binders, primary screen, artefact control for SMM control protein annotation, biochemical, small-molecule microarray, 635 nm fluorescence (AID 1128); details: anti-His Alexa647 antibody binding, higher = more signal;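 further: score merges feature fluorescence with signal-to-noise for each printed compound spot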
# [12] = test system: Human papillomavirus type 1a E7 protein (residues 1-88); assay: HPV1a E7 small-molecule binders, primary screen, biochemical, small-molecule microarray, residues 1-88, 635 nm (AID 1129); details: small-molecule microarray binding, fluorescence 635 nm; higher = more signal
# [13] = target: Focal adhesion kinase 1 (Homo sapiens) (UniProt Q05397); assay: small-molecule microarray binders of FAK, primary screen, biochemical, 635/667 nm fluorescence, BSA, DTT (AID 1130); details: PTK2 binding, 635 nm fluorescence, higher = more signal;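 further: composite of spot emission at 667 nm and signal to noise over triplicate slides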
# Chain of Focal adhesion kinase 1 (Homo sapiens) (Q05397 whole entry, looked up): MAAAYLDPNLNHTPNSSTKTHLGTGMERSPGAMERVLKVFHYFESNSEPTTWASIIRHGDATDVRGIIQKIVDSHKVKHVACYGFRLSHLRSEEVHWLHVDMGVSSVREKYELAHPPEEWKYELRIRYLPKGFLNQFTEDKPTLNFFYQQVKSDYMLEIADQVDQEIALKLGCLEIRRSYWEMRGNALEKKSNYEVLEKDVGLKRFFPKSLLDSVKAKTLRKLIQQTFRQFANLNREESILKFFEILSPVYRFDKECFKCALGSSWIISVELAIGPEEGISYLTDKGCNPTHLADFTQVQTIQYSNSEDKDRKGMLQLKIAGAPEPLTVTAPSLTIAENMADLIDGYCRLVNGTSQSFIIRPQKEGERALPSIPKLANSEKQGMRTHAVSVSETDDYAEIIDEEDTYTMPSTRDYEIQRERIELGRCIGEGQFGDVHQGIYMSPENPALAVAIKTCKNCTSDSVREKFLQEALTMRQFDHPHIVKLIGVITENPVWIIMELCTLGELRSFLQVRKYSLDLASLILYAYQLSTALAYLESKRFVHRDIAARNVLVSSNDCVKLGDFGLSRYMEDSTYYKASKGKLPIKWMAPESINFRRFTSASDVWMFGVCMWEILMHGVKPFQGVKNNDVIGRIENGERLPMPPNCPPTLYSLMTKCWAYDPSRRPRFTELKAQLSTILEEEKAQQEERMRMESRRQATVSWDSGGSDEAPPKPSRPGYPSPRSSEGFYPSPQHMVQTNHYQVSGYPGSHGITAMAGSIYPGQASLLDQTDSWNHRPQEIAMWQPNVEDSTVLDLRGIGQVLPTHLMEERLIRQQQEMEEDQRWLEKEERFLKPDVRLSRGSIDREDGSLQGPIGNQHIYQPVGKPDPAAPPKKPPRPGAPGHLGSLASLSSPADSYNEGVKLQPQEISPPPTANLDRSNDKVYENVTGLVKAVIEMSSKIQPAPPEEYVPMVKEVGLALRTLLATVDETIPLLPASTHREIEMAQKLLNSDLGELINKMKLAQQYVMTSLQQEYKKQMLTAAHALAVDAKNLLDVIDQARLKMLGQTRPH
# [14] = test system: Fibrinogen (Alexa647-labelled); assay: fibrinogen binders on compound microarrays, profiling panel, artefact control for SMM control-protein annotation, biochemical, small-molecule microarray, 635/667 nm fluorescence (AID 1131); details: fibrinogen-A647 binding fluorescence, higher = more signal;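 further: z-score merges 667 nm fluorescence with per-spot signal-to-noise over triplicate slides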
# [15] = target: Follistatin (Homo sapiens) (UniProt P19883); assay: follistatin binders on small-molecule microarrays, primary screen, biochemical, small-molecule microarray, 635/667 nm fluorescence (AID 1132); details: FST binding, 635 nm fluorescence, higher = more signal
# Chain of Follistatin (Homo sapiens) (P19883 whole entry, looked up): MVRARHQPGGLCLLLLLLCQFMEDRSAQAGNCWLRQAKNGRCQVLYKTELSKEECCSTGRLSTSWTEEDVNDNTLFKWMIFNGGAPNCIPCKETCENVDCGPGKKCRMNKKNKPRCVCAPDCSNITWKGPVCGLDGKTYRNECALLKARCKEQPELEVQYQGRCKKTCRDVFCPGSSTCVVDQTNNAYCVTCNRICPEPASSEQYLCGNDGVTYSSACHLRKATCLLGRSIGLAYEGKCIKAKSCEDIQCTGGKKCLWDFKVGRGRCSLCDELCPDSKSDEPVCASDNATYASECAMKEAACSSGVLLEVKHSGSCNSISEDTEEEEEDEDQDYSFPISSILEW
# [16] = target: Fibroblast growth factor 2 (Homo sapiens) (UniProt P09038); assay: FGF2 binders on small-molecule microarrays, primary screen, biochemical, small-molecule microarray, 635/667 nm fluorescence (AID 1133); details: small-molecule microarray binding, FGF2, fluorescence 635/667; higher = more signal
# Chain of Fibroblast growth factor 2 (Homo sapiens) (P09038 whole entry, looked up): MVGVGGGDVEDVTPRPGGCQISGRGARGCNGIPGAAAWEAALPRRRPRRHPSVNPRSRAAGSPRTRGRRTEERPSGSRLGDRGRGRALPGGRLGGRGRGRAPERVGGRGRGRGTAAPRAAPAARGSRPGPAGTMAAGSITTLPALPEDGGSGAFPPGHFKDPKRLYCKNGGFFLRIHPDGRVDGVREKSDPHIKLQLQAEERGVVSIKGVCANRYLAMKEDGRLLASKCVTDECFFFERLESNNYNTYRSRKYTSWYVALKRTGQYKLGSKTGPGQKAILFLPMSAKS
# [17] = mitochondrial membrane potential change in A549 cells, profiling panel, cell-based, JC-1 fluorescence, basal, 24 h, 100 nL (AID 1138); details: higher = more signal;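 further: A549 lung adenocarcinoma cells under basal conditions with no added stimulus; test concentration not given here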
# [18] = test system: Lefty1; assay: Lefty1 binders on small-molecule microarrays, primary screen, biochemical, small-molecule microarray, 635/667 nm fluorescence (AID 1139); details: small-molecule microarray binding, fluorescence 635/667; higher = more signal
# [19] = test system: wheat germ agglutinin (Triticum aestivum), Alexa647-labelled; assay: wheat germ agglutinin binders on compound microarrays, profiling panel, artefact control for SMM control-protein annotation, biochemical, small-molecule microarray, 635/667 nm fluorescence (AID 1140); details: WGA-A647 binding, 635 nm fluorescence, higher = more signal;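 further: score merges 667 nm feature emission with signal to noise over triplicate slides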
# [20] = target: Luciferin 4-monooxygenase (Photinus pyralis) (UniProt P08659); assay: firefly luciferase enzyme inhibitors, primary screen, biochemical, luminescence, purified enzyme, 2006 set (AID 1141); details: SteadyGlo luminescence, 30 min, higher = more signal, called active from +8 up or from −8 down;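 further: cell-free assay with purified firefly luciferase at 100 ng per well in PBS; test concentration not given here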
# Chain of Luciferin 4-monooxygenase (Photinus pyralis) (P08659 whole entry, looked up): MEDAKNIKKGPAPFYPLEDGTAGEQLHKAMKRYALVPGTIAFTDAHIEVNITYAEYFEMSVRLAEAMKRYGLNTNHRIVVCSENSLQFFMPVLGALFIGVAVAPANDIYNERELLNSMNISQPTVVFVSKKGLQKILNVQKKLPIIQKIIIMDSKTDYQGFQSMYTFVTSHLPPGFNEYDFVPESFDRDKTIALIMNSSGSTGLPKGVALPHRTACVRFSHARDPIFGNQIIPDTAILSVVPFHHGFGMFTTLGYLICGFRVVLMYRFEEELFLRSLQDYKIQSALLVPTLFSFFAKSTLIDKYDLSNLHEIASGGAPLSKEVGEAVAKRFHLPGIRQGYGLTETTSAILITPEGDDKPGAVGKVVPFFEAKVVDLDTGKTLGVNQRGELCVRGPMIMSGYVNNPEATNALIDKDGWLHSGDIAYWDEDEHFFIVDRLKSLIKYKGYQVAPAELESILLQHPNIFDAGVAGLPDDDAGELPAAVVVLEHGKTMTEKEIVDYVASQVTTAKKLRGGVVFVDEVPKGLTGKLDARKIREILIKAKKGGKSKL
SMILES,composite z-score [1],composite Z-score [2],composite z-score [3],composite z-score [4],composite z-score [5],composite z-score [6],composite z-score [7],composite z-score [8],composite z-score [9],composite z-score [10],composite z-score [11],composite z-score [12],composite z-score [13],composite z-score [14],composite z-score [15],composite z-score [16],z-score [17],composite z-score [18],composite z-score [19],z-score [20]
NC(=O)N1C(=O)C2C(C1=O)C1C=C(c3ccc(CO)cc3)C2C(C2CC2)N1Cc1cc2c(cc1Br)OCO2 (stereo not given),0.585,0.219 (inactive),-0.0377,-0.0745,0.762,1.32,-0.421,0.61,-0.312,0.574,2.29,0.066,0.138,0.157,0.197,-0.149,1.96,0.828,0.216,-2.17 (inactive)
C=C(C1=CCN(S(=O)(=O)c2ccc(C)cc2)C1)[C@@H](OC(C)=O)[C@@H]1CCCN1S(=O)(=O)c1ccccc1[N+](=O)[O-],-1.41,-0.0256 (inactive),-0.127,-0.194,0.139,0.586,-0.273,-0.339,-0.486,-1.53,0.0491,0.128,0.137,-1.38,-0.273,-0.343,1.7,-0.0118,-1.42,-1.35 (inactive)
C=CCC(OC(C)=O)[C@@H]1[C@@H](N(Cc2cc3ccccc3o2)C(=O)c2ccc(-c3ccccc3)cc2)c2cc(OCCCO)ccc2N1C(=O)c1ccc(-c2ccccc2)cc1 (stereo not given in full),0.327,-0.474 (inactive),0.061,-0.148,0.301,0.568,0.0482,-0.19,-0.333,-0.395,-0.853,-0.43,0.25,-0.796,0.227,-0.109,2.56,-0.147,-0.316,-1.02 (inactive)
CC(C)C(CO)N1C(=O)[C@@H]2[C@H]3C(=O)OCC=C[C@H]3OC23C=CCN(Cc2ccccc2)C(=O)[C@@H]13 (stereo not given in full),-1.27,-0.0662 (inactive),0.271,-0.154,0.833,-0.635,-0.733,-0.69,-1.02,-2.22,-1.88,-1.62,-0.778,-1.48,-0.317,-0.392,0.792,-0.375,-1.06,-0.511 (inactive)
CN(C)CCCC[C@@H]1NC(=O)[C@@H]2C[C@H](C(=O)NCCCCCNC(=O)CS)[C@H](c3cccc(OCCO)c3)N2C1=O,0.786,1.6 (inactive),-0.15,-0.167,0.82,0.356,0.303,0.528,0.728,0.65,2.04,0.05,0.387,0.119,1.49,1.65,0.43,1.45,0.626,-0.673 (inactive)
O=C1O[C@H](c2ccccc2)[C@H](c2ccccc2)N2[C@H]1[C@@H](C(=O)NC[C@H](O)c1ccccc1)[C@]1(C(=O)Nc3ccc(C#CC4(O)CCCCCC4)cc31)[C@H]2c1ccc(O)cc1,0.647,0.601 (inactive),0.246,-0.0404,0.359,0.892,1.07,1.33,0.233,1.12,1.23,0.843,0.333,0.574,1.31,1.01,-0.105,0.873,0.588,-1.56 (inactive)
C=C(C(=O)CC[C@@H](OC(C)=O)c1ccccc1OCCO)C(C)C,-0.952,0.222 (inactive),-0.0647,-0.167,0.664,-0.152,-0.0507,-0.247,-0.38,-0.779,0.138,-1.28,-0.485,-0.314,0.164,0.398,1.29,0.342,-0.242,-1.35 (inactive)
CCCCCCC#C[Si](O[C@H](c1ccccc1)c1cn(Cc2ccccc2)nn1)(C(C)C)C(C)C,0.0774,0.131 (inactive),-0.0918,-0.182,0.273,0.0604,0.155,0.458,0.187,0.132,0.254,0.262,-0.326,-0.418,0.126,0.594,4.41,0.806,-0.349,-1.15 (inactive)
C#CCN1C(C(=O)OCC)OC[C@H]1c1ccccc1 (stereo not given in full),-0.0202,0.369 (inactive),-0.128,-0.0861,-0.0406,4.71,0.847,0.487,0.602,0.303,0.264,-0.334,5.01,0.559,0.552,0.469,0.833,0.732,0.299,-0.547 (inactive)
